Source: PubChem (National Center for Advancing Translational Sciences (NCATS))
Hits are enriched below; roughly 19% of the tested compounds scored in any of these assays.
TDP1 cell CPT: DT40-hTDP1 cell growth loss with CPT. Potency, µM (highest dose often 46.2 µM), without a hit: at the top dose activity change, negative = growth inhibition, usual class: inhibitors. chicken DT40 Tdp1-/-;hTDP1 cells + 20 nM CPT, ATP luminescence, 48 h. actives 12% (n = 420,000); further: potency means the concentration at half of the fitted maximal effect; nearly all actives have a fitted effect of over 55% in size
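Cell growth measured by CellTiter-Glo luminescence after a minimum 48 h, 37 C compound exposure with 20 nM CPT in Tdp1-knockout DT40 cells stably expressing hTDP1, seeded 400/well; qHTS titration format.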
ELG1 DNA repair: blocks ELG1-dependent DNA repair in HEK293T cells | HEK293T ELG1-luciferase reporter, luminescence, 16 h; DNA damage induced by 5-fluorouridine | Potency, µM (doses to about 46.1 µM), for the others: top-dose activity change, negative = inhibition, hits mostly inhibitors | actives 2.3% (n = 330,000) | AID 504467; further: potency means the concentration at half of the fitted maximal effect; nearly all actives have a fitted effect of over 55% in size
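Step one: seed 2,000 cells per well. Step two: pin-transfer compound or DMSO alongside 5-fluorouridine. Step three: incubate 16 hr, 37 °C, 5% CO2. Step four: add ONE-Glo, wait 30 min, read luminescence.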
DT40 TDP1 no CPT: qHTS for Inhibitors of human tyrosyl-DNA phosphodiesterase 1 (TDP1): qHTS in cells in absence of CPT; DT40 Tdp1-/- hTDP1 cells, no CPT, ATP luminescence, 48 h; Potency, µM (doses to about 46.2 µM), inactives show at the top dose activity change, negative = growth inhibition, actives largely listed as inhibitors; actives 15% (n = 420,000); further: potency means the concentration at half of the fitted maximal effect; nearly all actives have a fitted effect of over 55% in size
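Readout: luminescence from CellTiter-Glo after 30 min in the dark at RT. Cells: DT40 Tdp1-/- with stable hTDP1, 400/well. Exposure: compounds alone, ≥48 hr, 37 °C.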
HT1080 IDH1KD tx: HT-1080 IDH1 knockdown cell toxicity (counter line) | HT-1080 IDH1 knockdown viability, ATP luminescence, 48 h | Potency, µM (titrated, usually from 46.1 µM), inactives show top-dose activity, negative = toxicity, hits mostly cytotoxic | actives 2% (n = 360,000) | AID 686971;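 further: potency means the concentration at half of the fitted maximal effect; 0% = DMSO wells and -100% = cell-free medium wells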
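% activity derives from luminescence (CellTiter-Glo), normalised to DMSO and no-cell wells. HT-1080-IDH1KD cells, 750/well, had 48 h compound exposure at 37 °C.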
HT1080-NT tox: kills 2HG-producing HT-1080-NT fibrosarcoma cells; HT-1080-NT fibrosarcoma viability, CellTiter-Glo ATP luminescence, 48 h; Potency, µM (top dose mostly 46.1 µM), without a hit: top-dose activity, negative = less viability, hits mostly cytotoxic; actives 1.6% (n = 360,000); AID 686970;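 further: NT is the 2HG producing partner of a matched IDH1 knockdown line; potency means the concentration at half of the fitted maximal effect; 0% = DMSO-treated cells and -100% = media-only wells without cells; nearly all actives have a fitted effect of over 55% in size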
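Toxicity toward the 2HG-producing NT line was scored as %Activity, normalised to DMSO and no-cell wells, from CellTiter-Glo luminescence after 48 hours' treatment.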
IL1B secr inh: inflammasome signaling inhibition, IL-1 beta readout. THP-1 LPS/ATP IL-1B secretion, AlphaLISA, 16 h; hits give low values. activity change, % at 57.5 µM. actives 4.7% (n = 360,000); in the data active means activity change below about -50%; inconclusive means mostly about -30% to -49%
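THP-1 cells pretreated 1 hr with compounds (up to 57.5 uM final), then stimulated with LPS (250 ng/mL final) plus ATP (1.25 mM final); secreted IL-1B measured by AlphaLISA after 16 hr, decreased signal indicating inhibition.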
* hit, by the source's call; ? = inconclusive; / = no result given; [ ] = remark or other dose. Unless noted, the call rests on the fitted dose curve; in most records, active means well fitted curve in the direction sought with a large enough effect; inconclusive means small, poorly fitted or top-dose-only effect, or another doubt; inactive means no such curve, though single readings can be large; an effect the other way counts as inactive or inconclusive. Unless noted, on the % scale 0 is the no-effect control and ±100 the full control effect.

SMILES	TDP1 cell CPT	ELG1 DNA repair	DT40 TDP1 no CPT	HT1080 IDH1KD tx	HT1080-NT tox	IL1B secr inh
COc1ccc(CNc2cc([N+](=O)[O-])ccc2OC)cc1	-18.6%	14.8%	-17.5%	1.0%[9.24 µM]	-17.6%	-23.3
O=C(NCC1CCCO1)c1ccc(OC2CCN(C(=O)C3CC3)CC2)cc1 (stereo not given)	5.8%	4.6%	10.4%	9.1%	1.8%	28.0
CCOC(=O)N1CCN(c2ccc(S(=O)(=O)N(Cc3ccccc3)Cc3ccccc3)cn2)CC1	13µM*	?	13µM*	-6.7%	-5.5%	-17.1
COc1cccc(Cn2c(=O)n(-c3cc(C)cc(C)c3)c(=O)c3oc4ccccc4c32)c1	?	/	16.4µM*	/	/	/
N[C@@H](Cc1ccccc1)c1nnc(SC/C=C/c2ccccc2)o1	-2.2%	-17.2%	?	-13.1%	-9.5%	-12.1
C/C(=N\NC(=O)CCCNc1ccc(C)cc1)c1ccccn1	5.8µM*	-0.2%	5.17µM*	?	-4.3%	11.6
CN(C)C(=O)COc1ccccc1C(=O)OCC(=O)Nc1ccc(Oc2ccc(Br)cc2)cc1	?	/	11.2µM*	/	/	/
CN(C)c1ncc2nc(-c3ccc(Cl)cc3)c(=O)n(-c3ccccc3)c2n1	-3.2%	/	0.3%	/	/	/
CC(=O)c1ccc(NC(=O)CCCN2C(=O)COc3ccc(C)cc32)cc1	?	2.6%	-17.7%	-6.2%	-0.1%	4.0
C[C@@H]1CN([C@H](C)CO)C(=O)CCCn2nncc2CO[C@@H]1CN(C)S(=O)(=O)c1ccc(-n2cccn2)cc1	1.3%	/	-6.5%	-13.7%	-13.4%	-5.0
CSc1nn(Cc2cccc(Cl)c2)c(N(C(C)=O)C(C)=O)c1S(=O)(=O)c1ccccc1	?	/	20.6µM*	/	/	/
OC(CSc1ccccc1)CN1CCN(c2ccc(Cl)cc2)CC1 (stereo not given)	?	/	20.6µM*	1.5%	-9.5%	?
C=Cn1cc[n+](CC(=O)c2ccc(-c3ccccc3)cc2)c1	3.26µM*	-24.2%	2.31µM*	-28.4%	0.4%	?
COc1ccc(NC(=O)C2(C)CCN2Cc2cccc(OC)c2OC)cc1OC (stereo not given)	?	/	16.4µM*	-0.7%	4.8%	0.0
CCCCn1c(SCc2cccc([N+](=O)[O-])c2)nc2ccsc2c1=O	?	?	23.1µM*	2.0%	0.2%	-20.0
C[C@H](O)C#Cc1cnc2c(c1)C(=O)N([C@H](C)CO)C[C@@H](C)[C@H](CN(C)C(=O)Nc1ccc(C(F)(F)F)cc1)O2	11.6µM*	/	7.31µM*	12.5%	-3.3%	?
CC(C)C(N)c1csc(Nc2ccccn2)n1 (stereo not given)	8.2%	/	-19.2%	-2.1%	-2.1%	-11.4
COc1ccccc1CNS(=O)(=O)c1ccc(S(=O)(=O)NC2CC2)cc1	3.1%	-0.3%	-18.9%	-5.9%	-10.3%	-17.3
COc1cccc(C(=O)NCC(=O)NCc2cc(=O)n(C)c(=O)n2C)c1	-3.3%	22.5%	-8.3%	12.9%	12.8%	12.2
COc1ccc(C(O)c2nc(-c3ccc(F)cc3OC)cs2)cc1 (stereo not given)	25.9µM*	/	?	15.9%	-4.8%	-16.4
CCNC(=O)C1(C)CCN(Cc2cccc(Oc3ccccc3)c2)C1 (stereo not given)	?	/	16.4µM*	?	-22.8%	0.6
N#C/C(=N/Nc1ccc([N+](=O)[O-])cc1)C(=N)N1CCCCC1	-17.7%	?	-0.9%	-12.8%	-3.0%	-20.2
CN(Cc1ccccc1)S(=O)(=O)c1nnc(NC(=O)c2ccccc2Cl)s1	-29.1%	/	?	/	/	/
CC(=O)n1cc(N(C(=O)CCl)c2ccc(C)cc2)c2ccccc21	3.26µM*	23.1µM*	1.64µM*	2.91µM*	2.31µM*	-94.9*
CC1CCCCN1C(=O)CSc1nc2ccsc2c(=O)n1Cc1ccccn1 (stereo not given)	?	29.1%	?	-6.6%	9.4%	-7.3
SMILES	TDP1 cell CPT	ELG1 DNA repair	DT40 TDP1 no CPT	HT1080 IDH1KD tx	HT1080-NT tox	IL1B secr inh
CC(C)NCC(O)COC1C2CC3CC(C2)CC1C3 (stereo not given)	20.9%	-3.9%	16.0%	4.1%	1.7%	3.4
O=C(O)C1CC=CCC1C(=O)Nc1ccccc1Cl (stereo not given)	?	?	23.1µM*	23.0%	12.3%	10.1
CCCCNS(=O)(=O)c1ccc(C)c(-c2nnc3c4ccccc4c(C)nn23)c1	?	/	16.4µM*	/	/	/
COCCCNc1nc(SCc2ccccc2)nc2sc3c(c12)CCC3	?	?	20.6µM*	12.3%	-1.8%	6.9
COc1cccc2c(Nc3ccccc3C)cc(C)nc12	18.4µM*	-10.4%	13µM*	?	?	-100.6*
Cc1cccn2c(=O)c3cc(C(=O)N4c5ccccc5CC4C)n(C)c3nc12 (stereo not given)	18.4µM*	5.2%	16.4µM*	8.1%	15.8%	58.2
COCCN1C(=O)N(c2ccccc2)C(=O)C1CC(=O)Nc1cc(OC)cc(OC)c1 (stereo not given)	-15.9%	-1.2%	10.6%	4.6%	-5.8%	-0.7
CN(C)C(CNS(=O)(=O)c1cc([N+](=O)[O-])ccc1Cl)c1ccco1 (stereo not given)	?	2.1%	?	-3.7%	-0.8%	-5.1
CN(c1ccccc1)c1nc2ccsc2c(=O)s1	1.6%	?	-24.2%	-0.9%	4.1%	7.4
COc1cc(C2CC(=O)N(c3ccc(C)c(Cl)c3)C3=C2C(=O)OC3)cc(OC)c1OC (stereo not given)	-19.3%	/	-12.0%	/	/	/
Cc1csc(SC(C)C(=O)Nc2ccccc2C)n1 (stereo not given)	-28.2%	7.8%	-27.5%	1.7%	4.6%	0.0
Clc1cccc(Nc2nc(-c3ccncc3)nc3ccccc23)c1	-13.9%	2.59µM*	?	-23.6%	-28.5%	-7.2
COc1ccc(N2CCN(CCCNC(=O)C(=O)c3c(C)n(C)c4ccccc34)CC2)cc1	17.1%	4.6%	-3.3%	0.0%	1.6%	-6.3
COc1ccc(-c2csc(C(O)c3ccc(F)cc3)n2)cc1OC (stereo not given)	?	/	-16.2%	1.0%	-15.8%	-21.1
